The full list was thinned out, with hits kept by preference.
Pf apPOL block – Pf-apPOL DNA polymerase inhibition; Recombinant Pf-apPOL, molecular beacon fluorescence, 1.5 h; inhibition, % at 10 µM; actives 0.25% (n = 210,000)
mHTT-CaM PPI inh – mHTT-calmodulin interaction abrogation. P42858. AlphaScreen His-mHTT/GST-CaM binding, luminescence. inhibition, % at 15 µM. actives 3.6% (n = 190,000). AID 1671202;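 also: 0% = both proteins with DMSO and 100% = one protein alone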
Active calls of the source: *; i = inactive; / = not tested or not shown; ! = not confirmed by another sample. Rule as the data show it: active = inhibition above about 50%; inactive = the rest.

SMILES	Pf apPOL block	mHTT-CaM PPI inh
O=C1CCN(CCc2ccccc2)CCN1[C@H](CSc1ccc(Br)cc1)c1ccccc1	-4	21
CCCn1cc(C2=CCN(C(=O)Nc3ccc4c(c3)OCCO4)CC2)c2cccnc21	-4	59*
O=C(Cc1ccccc1)Nc1c(-c2ccccc2)n[nH]c1C1CCOCC1	3	12
O=C(c1ccc(Cl)cc1)N1N=C(c2ccc(Cl)cc2)CC1(O)C(F)(F)F (stereo unspecified)	-5	-2
CCC(C)(C)c1ccc(OCC(O)CN2CCOCC2)c(C(C)(C)CC)c1 (stereo unspecified)	5	94*
COc1ccc(C(=O)Nc2ccc(N3CCOCC3)cc2)cc1	-3	5
COc1ccc(S(=O)(=O)N2CCCc3ccccc32)cc1	0	-36
Cc1ccc(C)c(NS(=O)(=O)c2cn(C)c3ncccc23)c1	91*	55*
Cc1ccc(NS(=O)(=O)CCOc2ccccc2)cc1F	-7	-19
Cc1cccn2c(=O)c3cc(C(=O)NCc4ccccc4)c(=N)n(CCc4ccccc4)c3nc12	9	0
Cn1c(=O)c([N+](=O)[O-])c(NCc2ccccc2)c2ccccc21	1	-1
COc1cccc(C(=O)Nc2cccn3ncnc23)c1	0	0
COc1cccc(C(=O)N2CCc3c(c(C(=O)NCc4ccccc4)nn3C)C2)c1	-5	69*
COC(=O)C(C)Oc1cc(C)cc2oc(=O)cc(-c3ccccc3)c12 (stereo unspecified)	-4	-7
CC(C)NC(=O)N1CCN(Cc2nc(-c3ccccc3)cs2)CC1	-9	-16
COc1cc(OC)c2ccc(=O)oc2c1C(CC(=O)N1CCOCC1)c1ccc2c(c1)OCO2 (stereo unspecified)	-7	12
COc1ccc(N2C(=O)CSC2c2cc3c(cc2[N+](=O)[O-])OCO3)cc1OC (stereo unspecified)	1	2
CCOc1ccc(NC(=O)N2CCc3[nH]cnc3C2c2ccccn2)cc1 (stereo unspecified)	-7	94*
Cc1ccc(C2=C/C(=C\c3ccccn3)C(=O)O2)cc1	-5	5
CC(C)(C)c1ccc(C2C3=C(CCCC3=O)NC3=C2C(=O)c2ccccc23)cc1 (stereo unspecified)	-13	63*
c1ccc(-c2nc(-c3ccco3)[nH]c2-c2ccccc2)cc1	9	/
Cn1c(Cl)cnc1C1CC(=O)c2cc(Cl)ccc2O1 (stereo unspecified)	0	16
CCN(CC)c1ccc(Nc2nc(-c3ccc(OC)cc3)cs2)cc1	-2	80*
COc1ccccc1-c1c(C)oc2cc(OCC(=O)c3ccccc3)ccc2c1=O	2	6
S=C(NCc1ccc2[nH]c3c(c2c1)CCCC3)NC1CCCCC1	-3	40
SMILES	Pf apPOL block	mHTT-CaM PPI inh
COc1cccc(N=Cc2c[nH]c3ccccc23)c1	2	100*
O=C(/C=C1\Sc2ccccc2N(Cc2ccc(F)cc2)C1=O)NCCc1ccccc1	10	-16
Cc1ccc(S(=O)(=O)N=C2C=C(NS(=O)(=O)c3ccccc3)C(=O)c3ccccc32)cc1	5	66*
COc1ccc(C(=O)CSc2nnc(-c3ccco3)c(-c3ccco3)n2)cc1	-2	95*
CCOc1ccccc1NC(=O)c1c(NCc2cccc(OC)c2OC)sc2c1CCC2	-17	32
Clc1ccc(Nc2nc(NCC3CCCO3)nc3nccnc23)cc1 (stereo unspecified)	-18	-13
Cc1cc(C)nc(SCCCCSc2nc(C)cc(C)n2)n1	-6	-7
CCOCCCNC(=O)C1CCN(c2cnn(Cc3ccccc3)c(=O)c2)CC1	-4	-2
COc1ccc(NC(=O)c2ccoc2C)c(OC)c1	-1	15
NS(=O)(=O)c1ccc2c(c1)C1C=CCC1C(c1ccc([N+](=O)[O-])cc1)N2 (stereo unspecified)	4	92*
Cc1ccc(C(=O)N2CCC(CC(=O)NCCc3c[nH]c4ccc(Cl)cc34)CC2)cc1	-7	10
Cc1cc2c(N3CCC(C(=O)Nc4ccc(F)c(F)c4)CC3)nccc2s1	-2	5
Cc1c(NC(NC(=O)Cc2ccccc2)C(Cl)(Cl)Cl)c(=O)n(-c2ccccc2)n1C (stereo unspecified)	-2	4
CCN(CC)c1ccc(Nc2nc(-c3ccccn3)cs2)cc1	-4	100*
O=C(c1cc(-c2ccccc2)n[nH]1)N1CC2CC1CC2NS(=O)(=O)c1ccccc1 (stereo unspecified)	0	2
CCn1cnc2ccc(-c3noc(-c4ccccc4)n3)cc21	-19	28
Cc1ccc(Cl)cc1N1CCN(C(=O)Cc2c(C(=O)O)[nH]c3ccc(Cl)cc23)CC1	0	98*
CC(C)N1CCN(C(=O)c2n[nH]c3c2CNCC3)CC1	-10	0
O=C(c1ccc(Cl)c(Cl)c1)N1CCN(c2ccc(F)cc2[N+](=O)[O-])CC1	-19	53*
CC(C)NC(=O)COc1ccc(Br)cc1Cl	-9	-5
c1cncc(CNc2ncnc3c2CCC3)c1	-2	-11
COc1cccc(-c2cc(C3CCN(C(=O)Nc4ccccc4)CC3)[nH]n2)c1	0	18
Cc1ccc(C(=O)N2CCC(CCNC(=O)COc3cccc(C)c3)CC2)cc1	6	21
COc1cccc(C2=NC(C)(C)NC(c3cc(Br)ccc3O)C2)c1 (stereo unspecified)	-4	100*
Cc1nnc(-c2cc(C)n(CC(=O)Nc3ccc(C)c(C)c3)c2C)o1	3	39
SMILES	Pf apPOL block	mHTT-CaM PPI inh
COc1cccc2sc(N3CCN(c4ccccc4)CC3)nc12	-18	-15
COc1ccc(Cl)cc1NC(=O)N1CCN(c2ccc(-c3ccco3)nn2)CC1	15	64*
CC(C)(C)c1ccc(C(=O)N2CCC(=O)N([C@H](COCc3ccccc3)Cc3ccccc3)CC2)cc1	-6	7
Cn1nc(C(=O)N2CC3CC(NC(=O)c4ccccc4)C2C3)c2ccccc21 (stereo unspecified)	-2	2
O=[N+]([O-])c1ccc(O)c(C=Nc2cccc3ncccc23)c1	-2	26
CC(=O)c1cccc(NS(=O)(=O)c2ccc3[nH]c4c(c3c2)CCCC4)c1	0	84*
COCCN1C(=O)C2(SCCN2C(=O)c2ccc(OC)cc2)c2ccccc21 (stereo unspecified)	-2	22
c1cc2c(cc1CNc1ccc3c(c1)CCC3)OCO2	-3	72*
Oc1ccc(/C=C/c2ccc3cccc(O)c3n2)cc1Br	4	62*
CN(C)S(=O)(=O)c1ccc(C(=O)NCc2ccc3[nH]c4c(c3c2)CCCC4)cc1	-6	29
COc1ccc([C@@H]2C[C@H](c3ccccc3)Oc3cc4c(cc32)OCO4)cc1	0	60*!
Cc1ccc(C(=O)N2Cc3ccccc3CC2C(=O)O)cc1 (stereo unspecified)	-1	53*
COc1cccc(N2CCN(C(=O)c3ccc(-c4cccs4)nc3)CC2)c1	1	17
Cc1ccc(-c2n[nH]c(C)c2NC(=O)CC(C)(C)C)c(C)c1	-4	6
Cc1nc2ccc(Cl)cc2c2c(N)c3ccccc3n12	-12	56*
CCn1cc2c3c(cccc31)CN(C(=O)Nc1ccc(F)cc1F)CC2	-6	11
CC(=O)Nc1ccc(Nc2cc(C)nc3nc(C(F)(F)F)nn23)cc1	-3	-3
COc1cc(OC)c2c(-c3ccccc3)cc(=O)oc2c1C(CC(=O)N1CCCC1)c1ccc(N(C)C)cc1 (stereo unspecified)	-9	90*
O=c1[nH]c2ccccc2c(=O)n1Cc1ccccc1	-7	-4
